Results published in PubChem BioAssay AID593 (National Center for Advancing Translational Sciences (NCATS), 2007).
Out of some 59,000 compounds screened, about 540 (0.92%) were called active. Another 33% or so got no clear call; they are omitted. Cut-off read from the data, not from the text of the source: active = max fluorescein-equivalent concentration above about 10 nM; inconclusive = between about 1.1 nM and that limit; inactive = weaker than that. The list comes from a sample in which actives are over-represented; it also holds similar structures and randomly drawn compounds. A structure can be active in one record and inactive in another.

Experiment: qHTS Assay for Spectroscopic Profiling in Fluorescein Spectral Region
Settings: Compound autofluorescence, 480/540 nm; max fluorescein-equivalent concentration: stronger effect = higher value; outcome: fluorescein-equivalent
Text: NIH Molecular Libraries Screening Centers Network [MLSCN]
NIH Chemical Genomics Center [NCGC]
Occasionally, the artifactual effect may originate from the compound's own spectral or other biophysical properties which generally tend to track its assay concentration. Pre-screening/profiling the library with respect to the compounds' spectral properties should help one exclude false positives early on. While the most informative fluorescent profiling data set is obtained by performing a full excitation and emission scan of each well by using a monochromator-based plate reader, such an approach is practical only on a very limited scale as scanning each well requires long time. An alternative approach, applied here, is to perform plate reader scans using selected excitation and emission wavelength pairs to generate a multidimensional relational database that correlates compound concentration and the respective relative fluorescence intensity at a given wavelength set. A standard curve of fluorescein present on each plate as six-point concentration series, was used to compute a normalized fluorescence response, termed dye-equivalent concentration, for each compound at each concentration.
NCGC Assay Protocol Summary:
100 mM Tris buffer, pH 8.0
The wells in columns 1 through 4 of a Kalypsys polypropylene 1536-well compound plate were filled with standard solutions of fluorophore corresponding to the spectral region of interest. Solutions of Fluorescein were placed in the following wells: Q1, R1: 3 mM, Q2, R2: 300 uM, Q3, R3: 30 uM, Q4, R4: zero (DMSO), S1, T1: 3 uM, S2, T2: 900 nM, S3, T3: 300 nM, S4, T4: zero (DMSO).
Six uL of buffer were dispensed to 1536-well Greiner black plates. Compounds and dye standards (23 nL) were transferred via Kalypsys PinTool. The plates were incubated for 15 min at room temperature, and then read on ViewLux (Perkin-Elmer) High-throughput CCD imager using 480 nm and 540 nm excitation and emission filter set.
Keywords: NIH Roadmap, MLSCN, MLI, MLSMR, qHTS, NCGC, Fluorescein, Fluorescent Profiling.

Max fluorescein-equivalent concentration, inactive:
O=C(NCCc1ccco1)c1nn(Cc2ccccc2)c(=O)c2ccccc12
O=c1cc(-c2ccc(O)c(O)c2)oc2cccc(O)c12
CCOC(=O)c1cc2occc2n1CC(=O)NC1CCC(C)CC1 (centres undefined)
Oc1c(Br)cc(CN(Cc2cc(Br)c(O)c(Br)c2)C2CCCCC2)cc1Br
Cc1ccc(C(=O)NCC(=O)O)cc1S(=O)(=O)N1CCCCC1
Oc1ccccc1CNCc1ccccc1O
COc1ccc2oc(=O)c(C(=O)N3CCCc4ccccc43)cc2c1
O=C(N1CCOCC1)N1CCOCC1
CCCOc1ccccc1-c1nc(SCCC(=O)O)n[nH]1
CCOCCOC(=O)C1=C(C)N(C)C(=O)NC1c1ccccc1F (centres undefined)
CCn1c(COc2cccc(OC)c2)nnc1SCC(=O)N1CCOCC1
CCOC(=O)c1cc2n(c1C)-c1ccccc1C2=O
CCCCOc1ccccc1/C=c1/sc2nc(-c3oc4ccccc4c3C)nn2c1=O
COc1cccc(Cn2c(=O)c(C)nc3cnc(Oc4ccccc4)nc32)c1
O=C(COc1cccc(-n2cnnn2)c1)NCCC1=CCCCC1
COc1cccc(Nc2ncc3ncc(=O)n(C4CC4)c3n2)c1
CCN(CC(=O)NCc1cccs1)c1nnnn1-c1ccccc1
Cc1ccc(C(=O)CSc2nc3ccccc3c(=O)n2N)o1
Cc1csc(NC(=O)CN2CCCCCC2)n1
Cn1c(=O)c2[nH]c(NCC3CCCO3)nc2n(-c2ccccc2)c1=O (centres undefined)
COc1ccccc1CNc1nc(-c2c(C)noc2C)nc2ccccc12
CC(C)CNC(=O)C1CCCN(S(=O)(=O)c2ccc(-n3cnnn3)cc2)C1 (centres undefined)
CN(C)/C=C1/Nc2ccccc2C1=O
Cc1ccccc1C(=O)Nc1cccc(-c2nnc(SCC(=O)O)n2C)c1
COc1ccc(-c2cc(C(F)(F)F)nc(SCCC(=O)NCc3ccco3)n2)cc1
COc1ccc(-c2nc3cnc(Oc4ccccc4)nc3n(Cc3cccs3)c2=O)cc1
COc1cc(NS(=O)(=O)c2ccc(NC(C)=O)cc2)cc(OC)c1
Cc1cc(NC(=O)Nc2ccccc2)n(-c2ccccc2)n1
CCNc1ncc2nc(CCc3ccccc3)c(=O)n(-c3ccc(OC)cc3)c2n1
S=c1[nH]nc(SCc2ccccc2Cl)c2[nH]cnc12
COCCn1c(=O)c(C)nc2cnc(N(C)C)nc21
C=CCNC(=O)C12CC3CC(C1)CC(C(=O)NCC=C)(C3)C2
CCC1=C(C(=O)OC)C(c2cc(OC)ccc2OC)C(C#N)=C(N)O1 (centres undefined)
Clc1ccc(C(c2ccc(Cl)cc2)n2cc[n+](C[C@@H](OCc3ccc(Cl)cc3Cl)c3ccc(Cl)cc3Cl)c2)cc1
Cc1ccc(C)c(NC(=O)C2CC(=O)N(C(C)C)C2)c1 (centres undefined)
CC1CN(C2CCN(C(=O)COc3ccccc3)CC2)CC(C)O1 (centres undefined)
O=C(c1cnccn1)N1CCC2(CCN(Cc3cc(C(F)(F)F)cc(C(F)(F)F)c3)CC2)CC1
CC(C)c1nc2oc3c(N4CCN(C)CC4)ncnc3c2c2c1CCC2
CCON=C1C(C)(C)C(C)(C)C(C)(C)C1(C)C
CC(C)c1ccc(-c2nn[nH]n2)cc1
C[C@]1(O)CC[C@H]2[C@H]3CC=C4N5CCN=C5CC[C@@]4(C)[C@H]3CC[C@@]21C
COc1cccc(Cn2c(=O)c(CCc3ccccc3)nc3cnc(N(C)C)nc32)c1
O=C(O)[C@@H](S)[C@H](S)C(=O)O
O=S(=O)(NCCOc1cccc2cccnc12)c1ccc(F)cc1
CN1CCC2(CC1)CCN(S(=O)(=O)c1ccccc1)CC2
COCCNC(=O)C(C#N)c1nc2ccccc2nc1N1CCN(Cc2ccc3c(c2)OCO3)CC1 (centres undefined)
NCC(=O)[C@@H](O)[C@H](O)[C@H](O)CO
COc1ccc(C(c2nnnn2Cc2cccs2)N2CCN(c3ccccc3)CC2)cc1OC (centres undefined)
Cc1cc(C)c2[nH]c(=O)c(C(c3nnnn3Cc3ccc4c(c3)OCO4)N3CCCC3)cc2c1 (centres undefined)
CCNc1ncc2ncc(=O)n(Cc3cccc(OC)c3)c2n1
CCn1c(Cc2ccccc2)nnc1SCC(=O)Nc1ccccc1
CN1CCN(CC(=O)C23CC4CC(CC(C4)C2)C3)CC1
O=S(=O)(Nc1ccc2nc(-c3ccco3)[nH]c2c1)c1ccccc1
CC(=O)NS(=O)(=O)c1ccccc1
CSCCC(Nc1nc2ccccc2s1)C(=O)O (centres undefined)
O=C(Nc1ccccc1F)C1C2C=CC3(O2)C1C(=O)N(c1cccnc1)C3C(=O)NC1CCCCC1 (centres undefined)
CS(=O)(=O)N(C(=O)NC(=O)NC1CCS(=O)(=O)C1)C1CCCCC1 (centres undefined)
Cc1ccc2nc(CC(=O)c3ccc4ccccc4c3)c(=O)[nH]c2c1
CCN(CC)C(=O)C1CCC(C)(C(=O)O)C1(C)C (centres undefined)
O=C(O)[C@H](CCc1ccccn1)c1ccccc1
O=C(CNS(=O)(=O)c1cccc(C(F)(F)F)c1)Nc1ccccc1F
COC(=O)c1c(NC(=O)CSc2nc3c(c(=O)n(C)c(=O)n3C)n2C(C)C)sc(C)c1C
Cc1ccccc1-c1nc(N(C)Cc2ccco2)c2ccccc2n1
C[C@@H]1CC[C@H]2[C@H](C)[C@H]3[C@H](C[C@H]4[C@@H]5CC=C6C[C@@H](O)CC[C@@]6(C)[C@@H]5C[C@@H](O)[C@]34C)N2C1
O=C(c1ccco1)N1CCC2(CC1)CCN(c1ncccn1)CC2
CCn1c(COc2ccc(OC)cc2)nnc1SCC(=O)Nc1cc(OC)ccc1OC
COc1ccc(C(=O)N2CCC[C@@]3(CCN(C(=O)NC(C)C)C3)C2)cc1
CC(=O)/C(=N\N=C(N)N)c1ccccc1
COc1ccc(C2C3=C(CC(C)(C)CC3=O)Oc3ncn4nc(-c5cccnc5)nc4c32)cc1OC (centres undefined)
CCn1c(=N)c(C(=O)NCCCOC)cc2c(=O)n3cccc(C)c3nc21
O=CN1CCN(C2CC(=O)N(c3ccc4c(c3)OCO4)C2=O)CC1 (centres undefined)
CCCC(=O)Nc1cc(OCC)c(NC(=O)NC2CCCCC2)cc1OCC
N=c1c2c3c(sc2ncn1N)CCCCC3
COc1ccc2[nH]c3cc4c(=O)c5cc(OC)ccc5[nH]c4cc3c(=O)c2c1
CCCn1c(SCC(=O)Nc2cccc(C(=O)OCC)c2)nnc1-c1ccoc1C
CCOC(=O)c1cc2ccccc2nc1C
CCN1CCN(C(=O)CN(C)S(=O)(=O)c2ccc(OC)cc2)CC1
CC(=O)c1ccc(N2C(=NC(=O)C(C)C)SC3CS(=O)(=O)CC32)cc1 (centres undefined)
Cc1cc(C)c2cc(CN(Cc3cccs3)Cc3nnnn3CC3CCCO3)c(=O)[nH]c2c1 (centres undefined)
CNC(=O)c1cc2c(ccc3ccccc32)oc1=N
CC(C)NC(=O)N1CC[C@@]2(CCCN(C(=O)c3ccco3)C2)C1
CN(C)CCCn1c2ccccc2c2cnccc21
COc1ccc(OCC(=O)OCC(=O)Nc2ccc(S(=O)(=O)N3CCCCC3)cc2)cc1
CCOCC(=O)Nc1cc(OC)c(Cl)cc1OC
COc1ccc(-c2nc(SCC(=O)N3CCOCC3)n[nH]2)cc1
CCOC(=O)c1cc2sccc2n1Cc1ccc(C#N)cc1
O=C(Nc1ccc(S(=O)(=O)N2CCCCC2)cc1)c1cnccn1
COC(=O)C(C)N(C#N)c1nc(C)nc(C)n1 (centres undefined)
COCCn1nnnc1C(c1ccccc1Cl)N1CCN(c2ccccc2OC)CC1 (centres undefined)
Nc1nc2c(ncn2[C@H]2CC[C@@H](CO)O2)c(=O)n1C(=O)c1ccccc1
C=CCn1c(C)cc(C(=O)CN2C(=O)c3ccccc3C2=O)c1C
COc1ccc(OC)c(S(=O)(=O)Nc2ccccc2F)c1
Cc1ccc2nc(NCCCNC(=O)c3cnccn3)c(C#N)cc2c1
CCC1CCCCN1C(=O)Nc1cccc(NC(=O)N2CCCCC2CC)c1 (centres undefined)
COc1ccccc1Cc1nc(-c2ccc(C)cc2)no1
CC(Sc1nncs1)C(=O)NCc1ccc2c(c1)OCO2 (centres undefined)
COC(=O)c1ccc(NC(=O)CSc2nnc(-c3ccncc3)n2C)cc1
COc1ccc(C(=O)N/N=C2/C(=O)c3c(C)cc(C)cc3CC2(C)C)cc1

Max fluorescein-equivalent concentration, active:
Cc1ccc(S(=O)(=O)C(C#N)c2nc3ccccc3nc2N2CCCC2)cc1C (centres undefined) 14 nM
CCCN1CC=C2C(C#N)=C(N)C(C#N)(C#N)C(c3cc(OC)ccc3OC)C2C1 (centres undefined) 10 nM
CCCn1c(O)c(CN2CCCC(C)C2)c(C)c(C#N)c1=O (centres undefined) 65 nM
CCN(CC)c1ccc2oc(=O)c(C)nc2c1 140 nM
CCOC(=O)N1CC=C2C(C#N)=C(N)C(C#N)(C#N)[C@H](c3cccs3)[C@H]2C1 12 nM
O=c1[nH]c(=O)c2nc3ccccc3nc2[nH]1 62 nM
CCn1c(=N)c(S(=O)(=O)c2ccc(F)cc2)cc2c(=O)n3ccccc3nc21 29 nM
COc1ncnc2c1N=C1CC(C)(C)CC(N)=C1S2 47 nM
O=C(O)c1c(Br)c(Br)c(Br)c(Br)c1C1c2ccc(O)cc2Oc2cc(O)ccc21 320 nM
Cc1cc2c(=O)n(C)c(SCC(=O)c3cc4ccccc4o3)nc2s1 13 nM
CC(C)NC(=O)N1CC[C@@]2(CCCN(C(=O)c3cccc(F)c3)C2)C1 780 nM
CCCn1c(=O)c2[nH]c(C3CCCC3)nc2n(CCC)c1=O 11 nM
Nc1ccc2c3c(cccc13)C(=O)NC2=O 2000 nM
Cc1cccn2c(=O)c3cc(C#N)c(=NC(=O)c4cccnc4)n(CC4CCCO4)c3nc12 (centres undefined) 18 nM
CCOc1ccc2nc(N3CCCN(C(=O)Nc4ccccc4C)CC3)c(C#N)cc2c1 29 nM

outcome, inactive:
CCCn1c(=O)c2[nH]c(C3CCCC3)nc2n(CCC)c1=O
